Screening results deposited in PubChem BioAssay by Center for Chemical Genomics, University of Michigan.
This excerpt belongs to a sample that is enriched for hits.
Dicer processing: human Dicer pre-microRNA cleavage inhibition. cat-ELCCA pre-miR-21 Dicer processing, chemiluminescence; hits give high values. 6% of 47,000 active. AID 1347074. z-score at 25 µM; in the data active means z-score above about 3, passing the limit was not always enough;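 further: plate controls were vehicle for no effect and no enzyme for full effect; higher signal means more uncleaved substrate so more Dicer inhibition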
Starred values were filed as active, the others as inactive; ! = a repeat was not active.

SMILES	Dicer processing
Cc1onc(-c2c(Cl)cccc2Cl)c1NC(=O)OCc1c(F)cccc1Cl	4*
O=c1c(Cc2ccc(Cl)c(Cl)c2)c(-c2ccccc2)sc2ccccc12	-0.98
CSc1ccc(C2C(C(=O)OCCOc3ccccc3)=C(C)NC3=C2C(=O)CC(C)(C)C3)cc1 (stereo not drawn)	2.9
Cc1onc(-c2c(Cl)cccc2Cl)c1C(=O)Nc1nc(-c2ccccc2)cs1	2.1
O=C1CC(c2ccco2)CC2=C1C(c1ccc(Cl)cc1)N(C(=O)c1ccccc1)c1ccccc1N2 (stereo not drawn)	1.1
Cc1ccc(-c2nnc3n2N=C(c2c[nH]c4ccccc24)CS3)cc1	1.6
Nc1ccc(Cc2nc3ccc(C(=O)O)cc3[nH]2)cc1	1.7
CC(C)(C)C(=O)/C(C#N)=C/c1ccc(C(F)(F)F)cc1	3.2*
CC(=O)c1ccccc1C(=O)c1ccc(Cl)cc1	59*
O=S(=O)(NCc1ccccn1)c1ccc(S(=O)(=O)c2ncc(C(F)(F)F)cc2Cl)s1	-0.86
CCOC(=O)/C(C(=S)Nc1ccccc1)=C(\C)NCc1ccco1	-0.59
N#CCCN(CC1CCCO1)C(=S)Nc1cc(C(F)(F)F)cc(C(F)(F)F)c1 (stereo not drawn)	-1.8
CC(C)(CC(=O)O)CC(=O)N1CCCN(c2c(Cl)cncc2Cl)CC1	1.9
CCOC(=O)c1cc2c(N3CCOCC3)nccc2nc1C(F)(F)F	-1.7
O=C(O)Cn1c2ccccc2c2nc3ccccc3nc21	-1.6
O=C(CCSc1nnc(NC2=NS(=O)(=O)c3ccccc32)s1)Nc1ccccc1	3.2*
CCC(Nc1n[nH]c(=O)[nH]c1=O)C(=O)OC (stereo not drawn)	3.2*
Cc1ccccc1C1=NC(C(F)(F)F)(C(F)(F)F)N=C(N(C)C)O1	-0.4
O=C(Nc1ccc2ccccc2c1)Nc1ccccc1C(=O)NCC1CC1	2.8
CC(CO)NC(=O)OCC1c2ccccc2-c2ccccc21 (stereo not drawn)	4.9
O=C(CC1SC(=Nc2ccccc2)NC1=O)Nc1ccccc1Cl (stereo not drawn)	-0.66
Oc1ccccc1C1=Nn2c(nnc2-c2ccc(Cl)cc2)SC1	2.1
COC(=O)c1cc(S(=O)(=O)C(C)C)c(S(C)(=O)=O)s1	-0.98
c1ccc2oc(-c3ccc(-c4nc5ccccc5o4)cc3)nc2c1	2
Cc1cccc(N2C(=O)C3CN=NC3(C)C2=O)c1 (stereo not drawn)	1.8
SMILES	Dicer processing
CCCCc1c(O)nc(SCCN(CC)CC)n(-c2ccccc2)c1=O	3.3*
CCOC(=O)C1=C(C)Nc2nnnn2C1c1ccc(Cl)cc1 (stereo not drawn)	2.4
CC(C)(C)c1cc(NC(=O)C(Cl)Cl)c(C(N)=O)s1	-0.06
NNC(=O)c1cc(C(F)(F)F)cc(C(F)(F)F)c1	0.55
CCCn1c(NCc2cc(C)ccc2O)nc2ccccc21	0.36
Cc1ccc(-c2nc(-c3cccnc3)no2)cc1C	2
O=C(Nc1ccc(Cl)cc1)OCCSCc1ccc2nc(C(F)(F)F)ccc2c1	-0.91
COc1ccc(OC)c(Nc2nc3nonc3nc2Nc2ccc(F)cc2)c1	4.1*
CC(C)COC(=O)c1ccc2c(c1)C1C=CCC1C(c1ccc(F)cc1)N2 (stereo not drawn)	0.97
CCN(CCS(=O)(=O)c1ccccc1)S(=O)(=O)c1ccc(C)cc1	4.5*
COc1cccc(-c2cc(C#N)on2)c1OC	0.66
Cc1ccc(CSc2nc3c(c(-c4cccs4)c2C#N)CCCC3)cc1	-0.27
O=S(=O)(c1ccc(Cl)cc1)n1nc(C(F)(F)F)c2cnccc21	0.3
CC1=CC(C)C2(COC(=O)Nc3ccccc3)COC(c3ccccc3)C1C2C (stereo not drawn)	1.8
OCCn1c(SCCOc2ccc(Cl)cc2)nc2ccccc21	-0.59
CCc1ccc(S(=O)(=O)Nc2ccc3oc4c(c3c2)CCCC4)cc1	2.1
Cc1cc(N=CNOC(=O)c2nn(-c3ccccc3)nc2C)no1	-0.95
CC(C)(C)C1=CC(=O)C=C(C(C)(C)C)C1=O	-0.75
COc1ccccc1C1CC(=O)C2=C(C1)NC(C)=C(C(=O)OC1CCCC1)C2c1cccs1 (stereo not drawn)	0.36
c1ccc(CCN2Cc3ccccc3C2)cc1	-0.47
CCC(CO)NC(=S)NC1CC2CCC1C2 (stereo not drawn)	-0.03
Cc1ccc(-c2c(Cl)sc(S(C)(=O)=O)c2C#N)cc1	-1.5
CCOC(=O)N1CCN(S(=O)(=O)c2ccc(C(F)(F)F)cc2)CC1	-0.42
Cc1ccc(-c2oc3ccccc3c(=O)c2O)cc1	3.2*
COc1ccc(C2Nc3c(C)cccc3-c3cc(C)nn32)cc1OC (stereo not drawn)	-0.04
SMILES	Dicer processing
COc1ccc(OC)c(-c2sccc2CC(=O)O)c1	3.8*
C=C(C)c1cccc(C(C)(C)NC(=O)N2CCN(c3ccccn3)CC2)c1	1.4
Cc1[nH]c2ccccc2c1C(=O)CSc1nnc(-c2ccco2)n1C	2.9
CCOC(=O)C(NC(=O)c1cccc(C)c1)(Nc1cc(C)ccn1)C(F)(F)F (stereo not drawn)	-1.8
Cc1ccccc1CO/N=C\c1[nH]ncc1Br	0.24
Cn1c(=O)c2c(nc(Oc3cc(Cl)c(Cl)cc3Cl)n2Cc2ccccc2)n(C)c1=O	0.29
CC1(C)CC(=O)c2cnc(NC(=O)CSCC(=O)Nc3cccc(F)c3)nc2C1	1.1
O=C(Cn1c(=O)sc2ccccc21)Nc1sc2c(c1C(=O)O)CCCC2	2.8
COC(=O)c1cc(Cl)ccc1Oc1ccc([N+](=O)[O-])c(Oc2ccc(Cl)cc2C(=O)OC)n1	-0.75
COc1ccc(N2CCN(C(=O)N3c4ccccc4Sc4ccccc43)CC2)cc1	1.7
CCOC(=O)C1=C(C(=O)OCC)SC(=C2C(=S)C(C)(C)Nc3ccc(C)cc32)S1	1.7
Cc1c(O)nc(SCC(=O)N2CCc3ccccc32)n(-c2ccccc2)c1=O	0.01
Cn1ncc2c(N/N=C/c3ccc(C#N)cc3)ncnc21	1.9
CCCc1nn(C)c(C(N)=O)c1[N+](=O)[O-]	5.5*
CCOC(=O)c1cnc2cc(-c3ccc(C(C)(C)C)cc3)[nH]n2c1=O	1.5
CC(C)c1ccc(Cc2cn3cc(-c4ccccc4)nc3s2)cc1	0.2
COc1ccc2c(c1)CCc1sc(NC(=O)c3cc(C)on3)nc1-2	0.98
COc1ccc(C(=O)Oc2cccc3cccnc23)cc1OC	2.1
CC1=CC(C)(C)N2C(=O)C(=O)c3cc(OC(=O)c4ccccc4Br)cc1c32	1.7
COc1ccccc1C(=O)CC1(O)C(=O)N(CCc2ccccc2)c2ccc(Br)cc21 (stereo not drawn)	4.3*
c1ccc2cc3[nH]c(CN4CCOCC4)nc3cc2c1	-0.55
Clc1cc(Cl)c(N/N=C2\CCCc3occc32)c(Cl)c1	2
CN(C(=O)CSc1nc(-c2ccco2)cc(C(F)(F)F)n1)c1ccccc1	-0.46
COc1ccc(-c2noc(COc3ccc(Cl)cc3)n2)cc1	2.8
CCCSc1ccc2nc(NC(=O)CSc3nc(SC)ns3)[nH]c2c1	1.8
Cc1ccc2ncnc(NCc3ccco3)c2c1	4.5*
CCCCOC(=O)Nc1nc2ccc(S(C)(=O)=O)cc2s1	4.8*
CCOC(=O)C(NC(=O)c1ccccc1)(OCC)C(F)(F)F (stereo not drawn)	2.5
